# Test results as given in PubChem BioAssay.
# Several values for one entry are separate records, joined by “and”; a condition that tells them apart may be missing. Equal values may be shown once. Activity calls are given as the source filed them. Unless noted, no stated cut-off is given here; in the data, active means nuclear beta-catenin stimulation mostly above about 4.2% (no sharp cut-off); inactive means mostly below about 10%.
# Experiments:
# [1] = Wnt pathway potentiators raising nuclear beta-catenin – imaging, WNT3A-conditioned medium, mouse C2C12, NPC library, primary screen (AID 1117326); details: stronger effect = higher value
# [2] = stimulators of insulin release from INS-1E, primary screen, cell-based, 5 mM glucose, NPC library (AID 1117329;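 active means compound raises insulin release from rat beta cells at 5 mM glucose, no numeric limit stated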); details: rat INS-1E insulin secretion, at 10 µM, stronger effect = higher value
# [3] = growth inhibition of GSK3B-pretreated HCT116 cells – cell-based, CellTiter-Glo, 0.2 to 20 µM (AID 1117336;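 active means compounds lowering colon cancer cell viability after pretreatment blocking the GSK3B kinase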); details: HCT116 viability after GSK3B inhibitor, at 20 µM, stronger effect = higher value
# [4] = inhibition of endothelial tube formation, primary screen, imaging, VEGF stimulated, CD31 staining, tube area, NPC library (AID 1117340;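 active means compound that reduces growth-factor-driven endothelial tube area in a mixed cell culture, no cutoff stated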); details: VEGF-stimulated ADSC/ECFC co-culture, at 10 µM, stronger effect = higher value
# [5] = GLP1 release stimulators, primary, NCI-H716, NPC library (AID 1117341;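 active means compound raises GLP1 secretion from the human gut endocrine cells, with no numeric limit stated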); details: NCI-H716 cells, at 10 µM, stronger effect = higher value
# [6] = HCT116 colon cancer cell growth inhibition, primary screen, CellTiter-Glo luminescence, NPC library (AID 1117342;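 active means compounds that lower survival of HCT116 colon cancer cells in the luminescence readout, no numeric limit stated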); details: at 20 µM (top of the series)
# [7] = reduced SW480 viability measured with CellTiter-Glo, NPC library, primary (AID 1117343;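 active means compounds that lower viability of the colon cancer cells in the luminescence readout, with no numeric limit stated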); details: CellTiter-Glo luminescence; at 20 µM (top of the series) unless noted
# [8] = NPC library primary testing for decreased DLD-1 cell viability via CellTiter-Glo (AID 1117346;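 active means compounds that lower survival of DLD-1 colon cancer cells in the luminescence readout, no cutoff given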); details: DLD-1 viability, CellTiter-Glo luminescence; at 20 µM (top of the series)
# [9] = EMT-state selective cytotoxicity in co-culture – imaging, PC-3E GFP, TEM4-18 mCherry, primary screen (AID 1345086;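 active means compounds killing one labelled cell type while sparing the other, by normalised counts and ratio limits, not self-fluorescent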;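 on all read-outs here: cells exposed to compound for 72 h before imaging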;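 on red/green cell ratio (normalised): normalised mesenchymal count divided by normalised epithelial count so high means epithelial killing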); details: PC-3E GFP / TEM4-18 mCherry co-culture, imaging cell counts, at 1 µM; for red/green cell ratio (normalised): actives lie on both sides, counts scaled to control wells, 1 = unselective
# [10] = P. berghei load reduction in hepatocytes – cell-based, HepG2, luciferase luminescence, HepG2 viability, primary screen (AID 624349; in the data active means parasite load remaining mostly below about 12%, no sharp cut-off; inactive means mostly above about 10%;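 further: 100% = mean of DMSO negative control wells on the same plate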); details: P. berghei liver stage in HepG2, luciferase luminescence, concentration not given here; parasite load remaining: stronger effect = lower value; viability: measured here: HepG2 viability without parasites
# [11] = viability loss with induced miR-34 in A549 – imaging, A549 dox-inducible miR-34, nuclei and caspase counts, primary screen (AID 1347080;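 active means compounds whose cell count with miR-34 switched on is under 0.7 times the count with it off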); details: A549 miR-34 inducible, Hoechst nuclei count, 48 h
# [12] = target: NAD(+) hydrolase SARM1 (Homo sapiens) (UniProt Q6SZW1); assay: blocking NAD cleavage by SARM1 SAM-TIR – cell lysate, NAD-Glo luminescence (AID 1508614;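 active means compound whose remaining NAD level is above about 45 nM, limit read from the data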); details: SAM-TIR HEK293T lysate NADase, at 1 µM, stronger effect = higher value
# [13] = MELAS cybrid and Rieske KO viability enhancers – cell-based, MELAS cybrids, Rieske KO mouse fibroblasts, CellTiter-Glo, primary screen (AID 1508586;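 active means mean z-score across replicates of 1.96 or higher in either the MELAS or the Rieske mutant cell line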;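 further: z relative to plate mean and SD of compound and empty wells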); details: low glucose
# [14] = galactose survival enhancers in mitochondrial complex I cybrids – cell-based, galactose medium, ATP luminescence, primary screen (AID 1645843;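 active means z-score of at least 1.8 in each of two replicates, scored against plate mean and spread of sample wells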;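 further: positive z means more ATP and so rescue of galactose-driven cybrid death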); details: complex I mutant cybrid cells, 72 h, stronger effect = higher value
# [15] = measured here: epithelial PC-3E GFP cell survival
# [16] = measured here: mesenchymal TEM4-18 mCherry cell survival
# [17] = stronger effect = lower value, cell number ratio, induced over uninduced
# [18] = measured here: relative caspase fold change +Dox/-Dox
# [19] = measured here: total cells with miR-34 induction, stronger effect = lower value
# [20] = measured here: total cells without miR-34 induction
# [21] = MELAS cybrid survival, CellTiter-Glo 48 h, stronger effect = higher value
# [22] = Rieske KO mouse fibroblast survival, CellTiter-Glo 72 h
# Sequence of NAD(+) hydrolase SARM1 (Homo sapiens) (Q6SZW1 whole entry, looked up): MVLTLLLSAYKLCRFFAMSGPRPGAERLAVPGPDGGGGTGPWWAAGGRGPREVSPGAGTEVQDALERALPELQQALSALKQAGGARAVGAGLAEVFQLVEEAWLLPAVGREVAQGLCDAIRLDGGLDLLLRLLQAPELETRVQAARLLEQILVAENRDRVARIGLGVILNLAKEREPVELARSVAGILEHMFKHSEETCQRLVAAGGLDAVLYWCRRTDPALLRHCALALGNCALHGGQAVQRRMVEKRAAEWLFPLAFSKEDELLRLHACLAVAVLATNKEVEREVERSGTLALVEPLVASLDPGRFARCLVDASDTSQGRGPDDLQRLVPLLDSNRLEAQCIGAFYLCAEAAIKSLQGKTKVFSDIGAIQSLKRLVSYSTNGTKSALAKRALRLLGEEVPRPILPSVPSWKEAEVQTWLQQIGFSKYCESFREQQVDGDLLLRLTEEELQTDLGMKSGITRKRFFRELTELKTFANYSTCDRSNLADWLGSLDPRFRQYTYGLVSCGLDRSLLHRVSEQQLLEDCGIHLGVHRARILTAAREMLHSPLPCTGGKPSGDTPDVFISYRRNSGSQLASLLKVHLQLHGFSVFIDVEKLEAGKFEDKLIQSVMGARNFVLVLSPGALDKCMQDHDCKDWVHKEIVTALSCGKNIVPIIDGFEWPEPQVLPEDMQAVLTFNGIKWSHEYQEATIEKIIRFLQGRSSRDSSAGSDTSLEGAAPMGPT
compound,measurement,setting,value
CNCc1ccccc1,nuclear beta-catenin stimulation,[1]; at 10 µM,-1.9% (inactive)
same,nuclear beta-catenin stimulation,"[1]; stimulation, at 2 µM",0.6%
same,insulin secretion stimulation,[2],-0.1% (inactive)
same,viability decrease,[3],-25.9% (inactive)
same,tube area decrease,[4],-5.5% (inactive)
same,GLP1 secretion stimulation,[5],-3.4% (inactive)
same,inhibition of viability,[6],-14.3% (inactive)
same,viability decrease (inhibition),[7],-24.6% (inactive)
same,viability decrease (inhibition),[8],-15.4% (inactive)
same,red/green cell ratio (normalised),[9],0.9 (inactive)
same,normalised cell number,[9]; [15],1.18
same,normalised cell number,[9]; [16],1.06
CC(=O)OCC(=O)[C@@]1(O)CCC2C3CCC4=CC(=O)CC[C@]4(C)C3[C@@H](O)C[C@@]21C (stereo partly specified),parasite load remaining,[10],123% (inactive) and 70.8% (inactive)
same,viability,[10],73.9% and 90.3%
same,nuclear beta-catenin stimulation,[1]; at 10 µM,-1.1% (inactive)
same,nuclear beta-catenin stimulation,"[1]; stimulation, at 2 µM",-0.8%
same,insulin secretion stimulation,[2],-1.3% (inactive)
same,viability decrease,[3],-8% (inactive)
same,tube area decrease,[4],1.6% (inactive)
same,GLP1 secretion stimulation,[5],-3.9% (inactive)
same,inhibition of viability,[6],-1.6% (inactive)
same,viability decrease (inhibition),[7],-3% (inactive)
same,viability decrease (inhibition),[8],-12.5% (inactive)
same,red/green cell ratio (normalised),[9],1.16 (inactive)
same,normalised cell number,[9]; [15],1.24
same,normalised cell number,[9]; [16],1.44
same,fold change,[11]; [17],0.742 (inactive)
same,fold change,[11]; [18],1.6
same,cell count,[11]; [19],6930
same,cell count,[11]; [20],9340
CCCCCCCCCCOc1cc2c(=O)c(C(=O)OCC)c[nH]c2cc1OCC,parasite load remaining,[10],0.015% (active)
same,viability,[10],101%
same,nuclear beta-catenin stimulation,[1]; at 10 µM,-2.3% (inactive)
same,nuclear beta-catenin stimulation,"[1]; stimulation, at 2 µM",-0.1%
same,insulin secretion stimulation,[2],-0.4% (inactive)
same,viability decrease,[3],-29.2% (inactive)
same,tube area decrease,[4],-2% (inactive)
same,GLP1 secretion stimulation,[5],1.3% (inactive)
same,inhibition of viability,[6],-5.6% (inactive)
same,viability decrease (inhibition),[7],-212% (inactive)
same,viability decrease (inhibition),[8],-42% (inactive)
same,red/green cell ratio (normalised),[9],1 (inactive)
same,normalised cell number,[9]; [15],0.98
same,normalised cell number,[9]; [16],0.98
same,fold change,[11]; [17],0.938 (inactive)
same,fold change,[11]; [18],1.91
same,cell count,[11]; [19],11200
same,cell count,[11]; [20],11900
same,remaining NAD,[12],10 nM (inactive)
C[N+](C)(C)CCCCCCCCCC[N+](C)(C)C,parasite load remaining,[10],84.1% (inactive) and 61.8% (inactive) and 73.4% (inactive)
same,viability,[10],80.8% and 105% and 148%
same,nuclear beta-catenin stimulation,[1]; at 10 µM,-0.1% (inactive)
same,nuclear beta-catenin stimulation,"[1]; stimulation, at 2 µM",-0.9%
same,insulin secretion stimulation,[2],1.7% (inactive)
same,viability decrease,[3],17.6% (inactive)
same,tube area decrease,[4],-2.9% (inactive)
same,GLP1 secretion stimulation,[5],0.7% (inactive)
same,inhibition of viability,[6],2.9% (inactive)
same,viability decrease (inhibition),[7],-8.7% (inactive)
same,viability decrease (inhibition),[8],-0.3% (inactive)
same,red/green cell ratio (normalised),[9],0.87 (inactive)
same,normalised cell number,[9]; [15],1.13
same,normalised cell number,[9]; [16],0.99
same,z-score,[13]; [21],-0.278 (inactive) and -0.415 (inactive) and 0.382 (inactive)
same,z-score,[13]; [22],-0.149 and -1.14 and 0.433
same,remaining NAD,[12],10 nM (inactive)
same,z-score,[14],0.27 (inactive) and 0.14 (inactive)
CN(C)CCCOc1nn(Cc2ccccc2)c2ccccc12,nuclear beta-catenin stimulation,[1]; at 10 µM,2.1% (inactive)
same,nuclear beta-catenin stimulation,"[1]; stimulation, at 2 µM",0.5%
same,insulin secretion stimulation,[2],86.5% (active)
same,viability decrease,[3],21.7% (inactive)
same,tube area decrease,[4],12.8% (inactive)
same,GLP1 secretion stimulation,[5],6% (inactive)
same,inhibition of viability,[6],46% (inactive)
same,viability decrease (inhibition),[7],82.6% (active)
same,viability decrease (inhibition),[8],84.1% (active)
same,red/green cell ratio (normalised),[9],0.88 (inactive)
same,normalised cell number,[9]; [15],1.01
same,normalised cell number,[9]; [16],0.89
same,z-score,[13]; [21],-0.315 (inactive) and 0.45 (inactive) and -0.608 (inactive)
same,z-score,[13]; [22],-0.145 and 0.0321 and -1.45
same,remaining NAD,[12],10 nM (inactive)
same,z-score,[14],-0.89 (inactive)
O=C1c2ccccc2C(=O)C1c1ccc(Br)cc1,parasite load remaining,[10],54.8% (inactive)
same,viability,[10],105%
same,nuclear beta-catenin stimulation,[1]; at 10 µM,2.7% (inactive)
same,nuclear beta-catenin stimulation,"[1]; stimulation, at 2 µM",1.3%
same,insulin secretion stimulation,[2],4.3% (inactive)
same,viability decrease,[3],52.2% (active)
same,tube area decrease,[4],31.1% (inactive)
same,GLP1 secretion stimulation,[5],-0.4% (inactive)
same,inhibition of viability,[6],61.7% (active)
same,viability decrease (inhibition),[7],67.2% (active)
same,viability decrease (inhibition),[8],26.1% (inactive)
same,red/green cell ratio (normalised),[9],0.9 (inactive)
same,normalised cell number,[9]; [15],0.94
same,normalised cell number,[9]; [16],0.85
same,fold change,[11]; [17],0.831 (inactive)
same,fold change,[11]; [18],3.92
same,cell count,[11]; [19],10800
same,cell count,[11]; [20],13100
same,remaining NAD,[12],10 nM (inactive)
NCCNCCNCCN,parasite load remaining,[10],41.3% (inactive)
same,viability,[10],163%
same,nuclear beta-catenin stimulation,[1]; at 10 µM,0.6% (inactive)
same,nuclear beta-catenin stimulation,"[1]; stimulation, at 2 µM",0.7%
same,insulin secretion stimulation,[2],0.4% (inactive)
same,viability decrease,[3],0.25% (inactive)
same,tube area decrease,[4],-7.4% (inactive)
same,GLP1 secretion stimulation,[5],-0.1% (inactive)
same,inhibition of viability,[6],4.7% (inactive)
same,viability decrease (inhibition),[7],-40.9% (inactive)
same,viability decrease (inhibition),[8],3.2% (inactive)
same,red/green cell ratio (normalised),[9],0.86 (inactive)
same,normalised cell number,[9]; [15],1.02
same,normalised cell number,[9]; [16],0.88
same,fold change,[11]; [17],0.908 (inactive)
same,fold change,[11]; [18],4.46
same,cell count,[11]; [19],11700
same,cell count,[11]; [20],12900
same,remaining NAD,[12],10 nM (inactive)
CC1(C)[C@@H]2CC[C@@]1(C)C(=O)C2,nuclear beta-catenin stimulation,[1]; at 10 µM,0.2% (inactive)
same,nuclear beta-catenin stimulation,"[1]; stimulation, at 2 µM",0.6%
same,insulin secretion stimulation,[2],2.4% (inactive)
same,viability decrease,[3],2.6% (inactive)
same,tube area decrease,[4],-4.3% (inactive)
same,GLP1 secretion stimulation,[5],-0.1% (inactive)
same,inhibition of viability,[6],10.9% (inactive)
same,viability decrease (inhibition),[7],2.9% (inactive)
same,viability decrease (inhibition),[8],15.5% (inactive)
same,red/green cell ratio (normalised),[9],0.84 (inactive)
same,normalised cell number,[9]; [15],1.25
same,normalised cell number,[9]; [16],1.05
same,remaining NAD,[12],10 nM (inactive)
CCOC(=O)c1ccc(O)cc1,parasite load remaining,[10],75.1% (inactive)
same,viability,[10],94.6%
same,nuclear beta-catenin stimulation,[1]; at 10 µM,-0.6% (inactive)
same,nuclear beta-catenin stimulation,"[1]; stimulation, at 2 µM",0.9%
same,insulin secretion stimulation,[2],5.1% (inactive)
same,viability decrease,[3],1.8% (inactive)
same,tube area decrease,[4],-5% (inactive)
same,GLP1 secretion stimulation,[5],2.1% (inactive)
same,inhibition of viability,[6],4.1% (inactive)
same,viability decrease (inhibition),[7],29.4% (inactive)
same,viability decrease (inhibition),[8],11.2% (inactive)
same,red/green cell ratio (normalised),[9],0.82 (inactive)
same,normalised cell number,[9]; [15],1.05
same,normalised cell number,[9]; [16],0.86
same,fold change,[11]; [17],0.873 (inactive)
same,fold change,[11]; [18],1.39
same,cell count,[11]; [19],10900
same,cell count,[11]; [20],12500
same,remaining NAD,[12],10 nM (inactive)
O=C(CCCl)NCc1ccccc1,nuclear beta-catenin stimulation,[1]; at 10 µM,0.5% (inactive)
same,nuclear beta-catenin stimulation,"[1]; stimulation, at 2 µM",8.3%
same,insulin secretion stimulation,[2],1.8% (inactive)
same,viability decrease,[3],0.2% (inactive)
same,tube area decrease,[4],-9.5% (inactive)
same,GLP1 secretion stimulation,[5],-0.7% (inactive)
same,inhibition of viability,[6],5% (inactive)
same,viability decrease (inhibition),[7],0.6% (inactive)
same,viability decrease (inhibition),[8],14.6% (inactive)
same,red/green cell ratio (normalised),[9],0.95 (inactive)
same,normalised cell number,[9]; [15],1.13
same,normalised cell number,[9]; [16],1.07
same,remaining NAD,[12],10 nM (inactive)
